The results in this text go back to PubChem BioAssay (Tox21).

Experiment [1] can be described thus: Nuclear factor erythroid 2-related factor 2/antioxidant responsive element (Nrf2/ARE) small molecule agonists: qHTS cell viability counter screen in human keratinocytes (AID 1919968; active = well fitted curve in the direction sought with a large enough effect in the repeat runs; an effect the other way counts as inactive or inconclusive; note: nearly all actives have a fitted effect of over 55% in size; note: potency is the fitted concentration of half-maximal effect). The method, boiled down:
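Viability counter-screen: KeratinoSens reporter cells, DMSO-delivered compounds, 23 h at 37 C, CellTiter-Fluor fluorescence.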
A general note: Quantitative high-throughput screening tests each substance at several concentrations.

Experiment [2] is described as follows: Nuclear factor erythroid 2-related factor 2/antioxidant responsive element (Nrf2/ARE) small molecule agonists: luciferase reporter gene qHTS assay in human keratinocytes (AID 1919969). Note: nearly all actives have a fitted effect of over 35% in size. Note: potency is the fitted concentration of half-maximal effect. In general terms: Reporter assays use an easily measured gene product as a stand-in for the process of interest.
The target of experiment [3] is Gonadotropin-releasing hormone receptor (Homo sapiens) (UniProt P30968). The experiment can be described thus: Human gonadotropin-releasing hormone receptor (GnRHR) small molecule agonists, calcium flux assay in GnRHR-HEK293 cells (AID 1920063). Note: nearly all actives have a fitted effect of over 35% in size. The method, boiled down:
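Tox21-format agonist screen using human GnRHR-expressing HEK293 cells and a fluorescent calcium dye; kinetic 3-min fluorescence reading after compound addition, 15-point concentration series run in triplicate.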
In general terms: Calcium assays in cells follow changes in intracellular calcium, usually with a dye or a luminescent sensor.

Experiment [4] concerns the target KiSS-1 receptor (Homo sapiens) (UniProt Q969F8). The experiment can be described thus: Human kisspeptin (KISS1R) small molecule agonists, calcium flux assay in KISS1R-HEK293 cells (AID 1920064; active = well fitted curve in the direction sought with a large enough effect in the repeat runs; an effect the other way counts as inactive or inconclusive). The method, boiled down: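 Intracellular calcium mobilization in KISS1R-HEK293 cells was recorded by fluorescence (Ex/Em 480/540) for 3 min following compound addition to cells pre-loaded 1 h with calcium dye.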

Experiment [5] in a line: G protein-coupled receptor (GPCR) small molecule agonists, calcium flux assay: HEK293 wild type cell line counter screen (AID 1920065). The method in brief: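 In this agonist-mode screen, ATP is the positive control and DMSO the vehicle. Cells grow 18 h before a 1 h dye incubation at 37 C; signal is taken at Ex/Em 480/540 over 3 min.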
A short description of experiment [6]: p53 small molecule agonists, cell-based qHTS assay with human liver microsomes (AID 1963577).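 Note: p53 response element beta-lactamase reporter cells with liver microsomes plus NADPH.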 The method in brief:
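Metabolically competent format: test substances, human liver microsomes and NADPH (both 0.5 mg/mL final) incubated with p53RE-bla cells 16 h at 37 C. Beta-lactamase reporter signal then quantified by fluorescence.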

Experiment [7] in a line: p53 small molecule agonists, cell-based qHTS assay with rat liver microsomes (AID 1963578). The method in brief: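 Each plate received p53RE-bla cells, then compound, then rat liver microsomes and NADPH (both 0.5 mg/mL final). Plates were held 16 h at 37 C, and beta-lactamase activity was detected with LiveBLAzer over 2 h.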
Experiment [8] in a line: p53 small molecule agonists, cell-based qHTS assay with human liver microsomes: qHTS cell viability counter screen (AID 1963579). Note: nearly all actives have a fitted effect of over 45% in size. The method, boiled down:
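Tox21 library compounds, delivered from DMSO stocks, were tested on p53RE-bla cells together with 0.5 mg/mL human liver microsomes and 0.5 mg/mL NADPH (final) over 16 h at 37 C; CellTiter-Glo luminescence served as the cytotoxicity measure.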

Experiment [9] is described as follows: p53 small molecule agonists, cell-based qHTS assay (AID 1963582; active = well fitted activation curve with a large enough effect in the signal ratio in the repeat runs, not every such curve was filed as active; the % refers to the signal ratio). The method in brief:
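Agonist activity was scored from beta-lactamase FRET fluorescence in p53RE-bla cells treated 16 h at 37 C with compounds in DMSO, substrate incubation being 2 h at room temperature.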

Experiment [10] deals with 5-hydroxytryptamine receptor 2A (Homo sapiens) (UniProt P28223). The experiment can be described thus: 5-hydroxytryptamine receptor 2A (HTR2A) small molecule agonists, cell-based qHTS assay (AID 1963587). Note: nearly all actives have a fitted effect of over 30% in size. The method in brief: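 HTR2A-CHO cells, plated 18 h at 37 C/5% CO2, dye-loaded 1 h at 37 C; compounds in DMSO added by pin tool (agonist mode). Intracellular calcium flux read as kinetic fluorescence on FDSS over 2 min at 1 s intervals.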
Sequence of 5-hydroxytryptamine receptor 2A (Homo sapiens) (P28223 whole entry, looked up): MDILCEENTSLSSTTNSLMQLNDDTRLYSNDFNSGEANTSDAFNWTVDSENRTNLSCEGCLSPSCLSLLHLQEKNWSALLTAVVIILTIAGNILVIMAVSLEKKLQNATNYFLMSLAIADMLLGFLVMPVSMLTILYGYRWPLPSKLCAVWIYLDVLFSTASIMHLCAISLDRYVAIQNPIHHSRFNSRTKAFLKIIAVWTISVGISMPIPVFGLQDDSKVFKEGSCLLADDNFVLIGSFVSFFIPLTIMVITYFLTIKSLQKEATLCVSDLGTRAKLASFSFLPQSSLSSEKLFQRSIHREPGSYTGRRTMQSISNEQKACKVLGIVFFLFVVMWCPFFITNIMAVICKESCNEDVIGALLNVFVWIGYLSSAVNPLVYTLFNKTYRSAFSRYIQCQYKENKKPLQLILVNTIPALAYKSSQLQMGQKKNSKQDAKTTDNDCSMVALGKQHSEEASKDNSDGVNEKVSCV

Experiment [11] deals with Muscarinic acetylcholine receptor M1 (Homo sapiens) (UniProt P11229). The experiment can be described thus: Cholinergic receptor muscarinic 1 (CHRM1) small molecule antagonists, cell-based qHTS assay (AID 1963588). Note: nearly all actives have a fitted effect of over 40% in size. The method in brief:
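CHRM1-CHO calcium-flux assay, antagonist mode. Cells were seeded 18 h, dye-loaded 1 h at 37 C and given compound for 5 min at RT, then acetylcholine was added at 50nM. FDSS fluorescence was read 3 min; 15 concentrations, three runs.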

Experiment [12] has the same target. Put plainly: Cholinergic receptor muscarinic 1 (CHRM1) small molecule agonists, cell-based qHTS assay (AID 1963589). Note: nearly all actives have a fitted effect of over 35% in size. The method, boiled down: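 Stable CHRM1-CHO cells (human receptor) were incubated 18 h, dye-loaded for 1 h at 37 C and exposed to test compounds for agonist activity, with calcium-dependent fluorescence followed kinetically.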
Experiment [13] is described as follows: cAMP Responsive Elements (CRE) small molecule agonists, cell-based qHTS assay (AID 1963590). The method, boiled down: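 FRET-based beta-lactamase readout (LiveBLAzer B/G, 2 h RT) quantified CRE activation in HEK 293T CRE-bla cells after 3 h treatment with DMSO-dissolved compounds.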
The target in experiment [14] is Beta-2 adrenergic receptor (Homo sapiens) (UniProt P07550). The experiment can be described thus: Adrenergic beta2 receptor (ADRB2) small molecule antagonists, cell-based qHTS assay (AID 1963592). Note: series mostly up to about 92 µM; nearly all actives have a fitted effect of over 50% in size. The method in brief: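 Cells (CHO, stable ADRB2 overexpression) incubated 18-20hr at 37C; compounds added from DMSO; agonist mix (1nM isoproterenol, 100uM IBMX, 25uM Ro-20-1724) added; 0.5hr RT; d2-cAMP and anti-cAMP-cryptate added; 1hr RT; 665/615 nm read.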
Sequence of Beta-2 adrenergic receptor (Homo sapiens) (P07550 whole entry, looked up): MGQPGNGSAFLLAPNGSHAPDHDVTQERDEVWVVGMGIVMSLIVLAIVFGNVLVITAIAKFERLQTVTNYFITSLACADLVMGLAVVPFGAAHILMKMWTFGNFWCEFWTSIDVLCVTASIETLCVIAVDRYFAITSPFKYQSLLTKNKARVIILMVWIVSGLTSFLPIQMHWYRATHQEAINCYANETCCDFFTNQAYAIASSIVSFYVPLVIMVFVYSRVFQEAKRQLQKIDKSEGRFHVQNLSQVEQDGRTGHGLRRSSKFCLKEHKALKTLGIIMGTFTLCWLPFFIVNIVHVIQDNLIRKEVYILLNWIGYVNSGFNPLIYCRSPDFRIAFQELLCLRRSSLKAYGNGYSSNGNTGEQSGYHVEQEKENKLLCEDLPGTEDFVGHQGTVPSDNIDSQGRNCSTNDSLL

In experiment [15] the target is D(2) dopamine receptor (Homo sapiens) (UniProt P14416). The experiment can be described thus: Dopamine D2 receptor (DRD2) small molecule antagonists, cell-based qHTS assay (AID 1963595; active = well fitted inhibition curve with a large enough effect in the signal ratio in the repeat runs, with a control signal flat; the % refers to the signal ratio). The method, boiled down:
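HEK293 cells stably expressing DRD2 were preincubated with 0.1 mM Ro20-1724, then with compound for 10 min at room temperature. Cells were stimulated with 200 nM NKH477 plus 12 nM quinpirole for 30 min, and cAMP was read by HTRF.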

Experiment [16] concerns the target 5-hydroxytryptamine receptor 2A (Homo sapiens) (UniProt P28223). Put plainly: 5-hydroxytryptamine receptor 2A (HTR2A) small molecule antagonists, cell-based qHTS assay (AID 1963586). Note: nearly all actives have a fitted effect of over 45% in size. Note: potency is the fitted concentration of half-maximal effect. The method, boiled down:
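Antagonist-mode intracellular calcium assay: DOI (4 nM) added after 5 min compound pre-incubation at room temperature to dye-loaded HTR2A-CHO cells. Fluorescence followed for 3 min, sampled every second.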

A short description of experiment [17]: cAMP Responsive Elements (CRE) small molecule antagonists, cell-based qHTS assay (AID 1963591; active = well fitted inhibition curve with a large enough effect in the signal ratio in the repeat runs, not every such curve was filed as active; the % refers to the signal ratio). The method, boiled down: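 qHTS in CRE-bla HEK 293T cells: compound in DMSO, then 0.25 uM NKH477 (final), 3 h at 37 °C/5% CO2; beta-lactamase FRET read-out after 2 h substrate incubation.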
In experiment [18] the target is Beta-2 adrenergic receptor (Homo sapiens) (UniProt P07550). Put plainly: Adrenergic beta2 receptor (ADRB2) small molecule agonists, cell-based qHTS assay (AID 1963593).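 Note: CHO cells stably overexpressing human ADRB2.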 The method, boiled down: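 CHO cells stably over-expressing ADRB2 were plated overnight at 37C, then dosed with compounds plus a stimulation mix containing 100uM IBMX and 25uM Ro-20-1724 for 0.5hr at room temperature. cAMP was measured by HTRF competition, 1hr.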

Experiment [19] deals with D(2) dopamine receptor (Homo sapiens) (UniProt P14416). Put plainly: Dopamine D2 receptor (DRD2) small molecule agonists, cell-based qHTS assay (AID 1963594). Note: nearly all actives have a fitted effect of over 35% in size. The method, boiled down: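 HEK293 cells stably expressing DRD2 were cultured 24 h at 37 C, then given Ro20-1724 (0.1 mM final) and compounds for 10 min at room temperature. NKH477 (200nM) was then added for 30 min. cAMP was read by HTRF.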
Sequence of D(2) dopamine receptor (Homo sapiens) (P14416 whole entry, looked up): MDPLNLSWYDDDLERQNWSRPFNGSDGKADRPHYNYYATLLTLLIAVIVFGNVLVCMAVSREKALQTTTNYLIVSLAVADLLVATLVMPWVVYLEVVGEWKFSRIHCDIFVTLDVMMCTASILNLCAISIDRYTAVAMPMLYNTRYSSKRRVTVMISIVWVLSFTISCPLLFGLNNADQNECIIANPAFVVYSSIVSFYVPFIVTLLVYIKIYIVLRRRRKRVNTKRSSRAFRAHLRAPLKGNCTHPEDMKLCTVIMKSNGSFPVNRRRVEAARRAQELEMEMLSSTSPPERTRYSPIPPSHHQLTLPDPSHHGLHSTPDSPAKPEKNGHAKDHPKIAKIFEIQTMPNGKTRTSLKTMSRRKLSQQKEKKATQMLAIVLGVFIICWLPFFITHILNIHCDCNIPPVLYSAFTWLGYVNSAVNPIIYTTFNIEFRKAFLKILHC

Each structure is given as a SMILES string. “And” between values parts separate entries of the source, which are not always exact repeats. Equal entries are not always repeated. Unmarked numbers belong to inactive results. Records with an inconclusive call do not appear. The source made the active and inactive calls. Unless noted, calls come from the whole dose curve.

Sequence of Gonadotropin-releasing hormone receptor (Homo sapiens) (P30968 whole entry, looked up): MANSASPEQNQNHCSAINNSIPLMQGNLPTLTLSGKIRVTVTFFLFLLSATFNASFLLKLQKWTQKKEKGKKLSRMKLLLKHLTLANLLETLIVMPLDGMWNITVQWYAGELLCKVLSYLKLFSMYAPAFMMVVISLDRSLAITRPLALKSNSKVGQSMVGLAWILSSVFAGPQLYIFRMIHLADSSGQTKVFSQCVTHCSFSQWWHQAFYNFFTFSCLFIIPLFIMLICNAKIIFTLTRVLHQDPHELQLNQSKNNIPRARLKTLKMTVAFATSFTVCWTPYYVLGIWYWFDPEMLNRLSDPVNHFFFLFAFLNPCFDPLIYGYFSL
Sequence of Muscarinic acetylcholine receptor M1 (Homo sapiens) (P11229 whole entry, looked up): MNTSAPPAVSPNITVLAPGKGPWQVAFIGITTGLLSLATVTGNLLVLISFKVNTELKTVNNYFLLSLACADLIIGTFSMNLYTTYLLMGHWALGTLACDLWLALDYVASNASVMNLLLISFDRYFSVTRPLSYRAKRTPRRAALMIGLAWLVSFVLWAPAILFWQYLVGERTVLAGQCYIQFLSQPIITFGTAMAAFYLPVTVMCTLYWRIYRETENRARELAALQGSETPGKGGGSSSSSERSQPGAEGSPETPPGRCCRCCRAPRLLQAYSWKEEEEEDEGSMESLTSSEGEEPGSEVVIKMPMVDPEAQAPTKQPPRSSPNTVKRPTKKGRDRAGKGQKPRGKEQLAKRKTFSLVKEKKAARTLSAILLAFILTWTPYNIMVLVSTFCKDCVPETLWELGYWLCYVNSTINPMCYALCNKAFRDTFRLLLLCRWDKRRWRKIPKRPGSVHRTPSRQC
Sequence of KiSS-1 receptor (Homo sapiens) (Q969F8 whole entry, looked up): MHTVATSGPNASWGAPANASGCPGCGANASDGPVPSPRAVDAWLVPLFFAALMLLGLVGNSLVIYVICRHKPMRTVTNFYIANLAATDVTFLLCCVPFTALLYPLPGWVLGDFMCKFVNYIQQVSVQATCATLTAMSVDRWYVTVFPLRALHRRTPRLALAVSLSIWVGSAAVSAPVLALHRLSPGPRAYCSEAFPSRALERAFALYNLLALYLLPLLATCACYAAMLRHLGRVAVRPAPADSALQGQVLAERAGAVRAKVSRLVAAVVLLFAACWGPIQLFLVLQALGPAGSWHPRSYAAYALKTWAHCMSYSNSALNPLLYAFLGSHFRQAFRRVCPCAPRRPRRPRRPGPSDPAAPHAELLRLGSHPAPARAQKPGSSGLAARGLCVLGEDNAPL

For the compound `CCCC(=O)CC`, the Potency entry in experiment [1], in [2], in experiment [3], in experiment [4], in experiment [5] and in [6] was “inactive” in each case. The Potency result in [7], in experiment [8], in [9], in experiment [10], in experiment [11] and in experiment [12] was “inactive” each time. For the same compound, the Potency entry in experiment [13], in experiment [14] and in experiment [15] was “inactive” throughout.

As to `CC[N+](C)(C)c1cccc(O)c1`, the Potency entry in [1], in experiment [2], in experiment [3], in experiment [4], in experiment [5] and in [6] was “inactive” in each case. For the same compound, the Potency result in [7], in experiment [8], in experiment [9], in [16], in experiment [10] and in experiment [11] was “inactive” each time. Moreover, the Potency entry in experiment [12], in experiment [13], in experiment [17], in experiment [14], in experiment [18] and in experiment [15] was “inactive” throughout.

As for `NC(=O)N[C@@H](CCC(=O)O)C(=O)O`, the Potency result in [1], in [2], in [3], in experiment [4], in experiment [5] and in [6] was “inactive” each time. The Potency entry in [7], in experiment [8], in [9], in experiment [10], in experiment [11] and in [12] was “inactive” in each case. Also, the Potency entry in experiment [13], in experiment [17], in experiment [14] and in [19] was “inactive” each time. For the same compound, the Potency in experiment [16] is 8.18 µM (active).

Turning to `O=C(CCNNC(=O)c1ccncc1)NCc1ccccc1`, the Potency entry in experiment [1], in experiment [2], in [3], in experiment [4], in [5] and in experiment [6] was “inactive” in each case. The Potency entry in experiment [7], in experiment [8], in [9], in experiment [16], in experiment [10] and in experiment [11] was “inactive” in each case. For the same compound, the Potency entry in [12], in experiment [13], in experiment [17], in experiment [14] and in experiment [19] was “inactive” in each case.

For `CC(=O)Oc1ccccc1C(=O)Nc1ncc([N+](=O)[O-])s1`, the Potency in [1] is 55.6 µM (active); in [2], 39.3 µM (active) and 29.8 µM (active). Further, the Potency entry in [3], in experiment [4], in experiment [5], in experiment [6], in experiment [7] and in [8] was “inactive” each time. The Potency result in [9], in experiment [16], in experiment [10], in [11], in experiment [12] and in experiment [14] was “inactive” in each case. Besides, the Potency result in [19] and in [15] was “inactive” in each case.

For `O=P(O)(OCc1ccccc1)OCc1ccccc1`, the Potency entry in experiment [1], in [2], in experiment [3], in experiment [4], in experiment [5] and in experiment [6] was “inactive” each time. Also, the Potency result in [7], in [8], in experiment [9], in [16], in [10] and in experiment [11] was “inactive” in each case. Moreover, the Potency entry in [12], in [13], in experiment [17], in [14], in experiment [19] and in experiment [15] was “inactive” each time.

As to `Cc1c(O)cccc1C(=O)N[C@@H](CSc1ccccc1)[C@H](O)CN1C[C@H]2CCCC[C@H]2C[C@H]1C(=O)NC(C)(C)C`, the Potency in experiment [1] is 11.9 µM (active). Further, the Potency entry in experiment [2], in [3], in experiment [4], in experiment [5], in [6] and in experiment [7] was “inactive” in each case. Also, the Potency entry in experiment [8], in [19] and in experiment [15] was “inactive” in each case.
